Among the data in PubChem BioAssay are composite z-score and z-score values, retold here.

Experiment [1] has as its system Wnt5a (protein binding on small-molecule microarray). The experiment can be described thus: Wnt5a binders on small-molecule microarray, primary screen, biophysical, 635/667 nm fluorescence (AID 1142).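 Also: fluorescence read at 667 nm with signal to noise per printed feature.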 The note with it: 635 nm fluorescence, higher = more signal.
Experiment [2] in a line: cell viability in Huh7 cells, primary screen, cytotoxicity control for HCV replication inhibitor project, CellTiter-Glo luminescence, basal, 48 h (AID 1143).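 Also: Huh7 hepatoma cells carrying a hepatitis C replication reporter with no stimulus; test concentration not given here.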 The conditions noted are these: Huh7 HCV replicon, higher = more signal, called active from +8 up or from −8 down. In general terms: In ATP-based viability assays light output follows the ATP content of the culture.
Experiment [3] can be described thus: P. aeruginosa biofilm formation inhibitors, primary screen, PAO1 strain, BacTiter-Glo luminescence, LB-PBS (AID 1144). The conditions noted are these: 12 h, higher = more signal.
A short description of experiment [4]: CREB reporter modulators without forskolin, primary screen, cell-based, PC12, CRE-LacZ reporter, unstimulated (AID 1145). The conditions noted are these: no forskolin, luminescence, 4.5 h, higher = more signal, called active from +8 up or from −8 down.
The nature of experiment [5]: CREB reporter modulators under forskolin, primary screen, cell-based, PC12, CRE-LacZ reporter, forskolin-stimulated (AID 1146).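 Also: PC12 cells with 6xCRE LacZ reporter stimulated by forskolin 10 µM; beta-galactosidase reporter signal reflecting CREB driven transcription.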 The note with it: luminescence, 4.5 h, higher = more signal, called active from +8 up or from −8 down.
For experiment [6], the target named is Streptavidin (Streptomyces avidinii) (UniProt P22629). The experiment can be described thus: streptavidin binders on small-molecule microarray, primary screen, artefact control for SMM compound annotation, biophysical, 635/667 nm fluorescence (AID 1147).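 Also: signal reflects streptavidin binding to arrayed compounds as a control protein.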 The conditions noted are these: streptavidin binding, higher = more signal.
Experiment [7] in a line: small-molecule binders of probe aInhba, primary screen, biochemical, small-molecule microarray, 635/667 nm fluorescence (AID 1148).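 Also: score merges 667nm spot fluorescence with signal-to-noise for antibody binding to printed compounds.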 The note with it: higher = more signal.
Experiment [8] concerns the target Torsin-1A (Homo sapiens) (UniProt O14656). The experiment can be described thus: torsin A binders from cell lysate, primary screen, small-molecule microarray, wild-type, 635/667 nm (AID 1149). The conditions noted are these: COS7 hTOR1A-WT lysate, 635 nm fluorescence, higher = more signal.
Experiment [9] has the same target. The experiment in a line: small-molecule binders of mutant TOR1A in lysate, primary screen, cell lysate, small-molecule microarray, COS7 lysate, 635/667 nm fluorescence (AID 1150).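 Also: score pools 667 nm emission and signal to noise measuring lysate protein binding.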 The conditions noted are these: COS7 hTOR1A mutant lysate, 635 nm fluorescence, higher = more signal.
Experiment [10] has as its system Sonic hedgehog protein (Shh). The experiment can be described thus: small-molecule binders of Shh protein, primary screen, biochemical, small-molecule microarray, 635/667 nm fluorescence (AID 1151).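 Also: Shh protein binding to compounds spotted on small-molecule microarray slides; score combines spot fluorescence intensity with signal-to-noise across triplicate slides.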 The note with it: small-molecule microarray binding, 635 nm fluorescence; higher = more signal.
Experiment [11] in a line: E. coli DRC41 culture turbidity changes, primary screen, E. coli filamentation inducer project, strain DRC41, OD650, 48 h (AID 1152).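 Also: E. coli MC1000 strain DRC41 lacking acrAB efflux pump and sulA.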 The conditions noted are these: E. coli DRC41 (acrAB sulA), higher = more signal, called active from +8 up or from −8 down.
Experiment [12] can be described thus: small-molecule binders of probe aLefty1, primary screen, biochemical, small-molecule microarray, 635/667 nm fluorescence (AID 1153).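 Also: score merges spot fluorescence with signal-to-noise ratio from the scanned slide images.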 The conditions noted are these: higher = more signal.
A short description of experiment [13]: PSAC antagonists in infected red cells, primary screen, cell-based, P. falciparum Indochina, OD700, 1 h (AID 1154). The note with it: P. falciparum Indochina infected RBC osmotic lysis, higher = more signal, called active from +8 up or from −8 down.
Experiment [14] is described as follows: PSAC antagonists in infected red cells, primary screen, cell-based, P. falciparum Indochina, OD700, 2 h (AID 1155).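 Also: lysis reports solute entry through the parasite surface anion channel PSAC; channel blockers reduce lysis of infected cells.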 The note with it: P. falciparum Indochina infected erythrocytes, osmotic lysis OD700; higher = more signal, called active from +8 up or from −8 down.
Experiment [15] is described as follows: osmotic lysis modulators in infected erythrocytes, primary screen, PSAC antagonist project, cell-based, P. falciparum Indochina, OD700, 3 h (AID 1156). The conditions noted are these: higher = more signal, called active from +8 up or from −8 down.
Experiment [16] is described as follows: PSAC antagonists in infected red cells, primary screen, cell-based, P. falciparum Indochina, OD700, 18 h (AID 1157). The conditions noted are these: P. falciparum Indochina infected erythrocytes, osmotic lysis OD700, 18 h; higher = more signal, called active from +8 up or from −8 down.
Experiment [17] in a line: modulators of S6 phosphorylation in cells, primary screen, cell-based, A549, cytoblot, luminescence, serum-stimulated (AID 1158).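 Also: serum-stimulated A549 lung adenocarcinoma cells; signal is phosphorylated S6 detected by cytoblot immunostaining with HRP secondary.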 The conditions noted are these: A549 phospho-S6 cytoblot, 5 h, higher = more signal.
The target in experiment [18] is NADPH oxidase 2 (Homo sapiens) (UniProt P04839). The experiment can be described thus: NOX2-dependent H2O2 signal modulators, primary screen, NOX inhibitor project, cell-based, HEK293-NOX2, PMA-stimulated, Amplex Red fluorescence (AID 1159). Also: test concentration not given here. The note with it: 45 min, higher = more signal, called active from +8 up or from −8 down.
The target in experiment [19] is NADPH oxidase 4 (Homo sapiens) (UniProt Q9NPH5). The experiment in a line: NOX4-dependent H2O2 signal modulators, primary screen, NOX inhibitor project, cell-based, HEK293-NOX4, tetracycline-induced, Amplex Red fluorescence (AID 1160). The note with it: 45 min, higher = more signal, called active from +8 up or from −8 down.
For experiment [20], the target named is NADPH oxidase 5 (Homo sapiens) (UniProt Q96PH1). The experiment in a line: NOX5-dependent H2O2 signal modulators, primary screen, NOX inhibitor project, cell-based, HEK293-NOX5, Amplex Red fluorescence (AID 1161). The conditions noted are these: HEK293-NOX5, ionomycin, 45 min, higher = more signal.

Active and inactive are the calls of the source. Unless noted, no rule for the calls is given here.

Sequence of NADPH oxidase 2 (Homo sapiens) (P04839 whole entry, looked up): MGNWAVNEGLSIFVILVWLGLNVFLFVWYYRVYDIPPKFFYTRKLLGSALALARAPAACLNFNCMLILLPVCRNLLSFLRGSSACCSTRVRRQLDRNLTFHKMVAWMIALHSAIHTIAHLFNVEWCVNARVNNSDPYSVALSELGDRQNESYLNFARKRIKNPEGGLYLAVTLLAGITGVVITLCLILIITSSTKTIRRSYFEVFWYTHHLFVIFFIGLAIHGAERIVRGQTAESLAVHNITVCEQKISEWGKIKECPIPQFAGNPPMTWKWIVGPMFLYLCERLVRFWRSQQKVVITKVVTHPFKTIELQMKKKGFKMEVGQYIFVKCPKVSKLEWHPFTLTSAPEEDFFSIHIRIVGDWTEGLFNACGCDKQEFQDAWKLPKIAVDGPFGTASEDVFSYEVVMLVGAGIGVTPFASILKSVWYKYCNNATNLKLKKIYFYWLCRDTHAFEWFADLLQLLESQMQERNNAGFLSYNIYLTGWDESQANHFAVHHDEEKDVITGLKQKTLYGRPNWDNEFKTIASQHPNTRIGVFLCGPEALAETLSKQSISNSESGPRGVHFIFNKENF
Sequence of Torsin-1A (Homo sapiens) (O14656 whole entry, looked up): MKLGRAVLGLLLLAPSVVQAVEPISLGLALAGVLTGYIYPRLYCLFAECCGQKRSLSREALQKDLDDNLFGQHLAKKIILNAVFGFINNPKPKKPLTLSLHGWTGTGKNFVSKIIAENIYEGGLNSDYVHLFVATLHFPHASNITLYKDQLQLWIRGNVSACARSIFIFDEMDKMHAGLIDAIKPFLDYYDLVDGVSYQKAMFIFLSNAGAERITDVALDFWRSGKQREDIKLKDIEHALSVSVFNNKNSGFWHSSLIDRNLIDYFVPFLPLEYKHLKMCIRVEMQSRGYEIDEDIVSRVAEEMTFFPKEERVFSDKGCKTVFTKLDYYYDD
Sequence of NADPH oxidase 5 (Homo sapiens) (Q96PH1 whole entry, looked up): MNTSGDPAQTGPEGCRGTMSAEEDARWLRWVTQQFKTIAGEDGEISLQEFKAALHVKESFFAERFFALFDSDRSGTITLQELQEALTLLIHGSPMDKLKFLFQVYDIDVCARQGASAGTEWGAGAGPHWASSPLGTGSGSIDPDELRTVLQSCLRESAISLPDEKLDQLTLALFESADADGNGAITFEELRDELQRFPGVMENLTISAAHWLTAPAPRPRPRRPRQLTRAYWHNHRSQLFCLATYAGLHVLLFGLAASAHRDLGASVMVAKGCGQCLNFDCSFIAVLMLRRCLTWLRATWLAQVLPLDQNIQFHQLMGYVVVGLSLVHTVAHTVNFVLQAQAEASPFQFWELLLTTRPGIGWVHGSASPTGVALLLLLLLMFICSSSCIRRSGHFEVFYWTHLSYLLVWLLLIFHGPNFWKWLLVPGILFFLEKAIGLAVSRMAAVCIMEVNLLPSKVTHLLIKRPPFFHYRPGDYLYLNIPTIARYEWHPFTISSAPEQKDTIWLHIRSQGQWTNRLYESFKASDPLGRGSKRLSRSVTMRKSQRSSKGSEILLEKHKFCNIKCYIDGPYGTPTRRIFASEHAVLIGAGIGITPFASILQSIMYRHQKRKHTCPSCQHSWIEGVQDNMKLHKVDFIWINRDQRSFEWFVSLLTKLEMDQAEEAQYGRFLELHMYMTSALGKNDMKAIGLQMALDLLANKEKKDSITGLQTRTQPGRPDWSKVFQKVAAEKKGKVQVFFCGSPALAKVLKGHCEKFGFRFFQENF
Sequence of Streptavidin (Streptomyces avidinii) (P22629 whole entry, looked up): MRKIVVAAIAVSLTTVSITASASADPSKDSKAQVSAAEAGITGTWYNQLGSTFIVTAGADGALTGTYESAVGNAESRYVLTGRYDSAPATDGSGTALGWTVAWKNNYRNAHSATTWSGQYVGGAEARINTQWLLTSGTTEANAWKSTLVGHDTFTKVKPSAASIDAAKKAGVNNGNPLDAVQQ
Sequence of NADPH oxidase 4 (Homo sapiens) (Q9NPH5 whole entry, looked up): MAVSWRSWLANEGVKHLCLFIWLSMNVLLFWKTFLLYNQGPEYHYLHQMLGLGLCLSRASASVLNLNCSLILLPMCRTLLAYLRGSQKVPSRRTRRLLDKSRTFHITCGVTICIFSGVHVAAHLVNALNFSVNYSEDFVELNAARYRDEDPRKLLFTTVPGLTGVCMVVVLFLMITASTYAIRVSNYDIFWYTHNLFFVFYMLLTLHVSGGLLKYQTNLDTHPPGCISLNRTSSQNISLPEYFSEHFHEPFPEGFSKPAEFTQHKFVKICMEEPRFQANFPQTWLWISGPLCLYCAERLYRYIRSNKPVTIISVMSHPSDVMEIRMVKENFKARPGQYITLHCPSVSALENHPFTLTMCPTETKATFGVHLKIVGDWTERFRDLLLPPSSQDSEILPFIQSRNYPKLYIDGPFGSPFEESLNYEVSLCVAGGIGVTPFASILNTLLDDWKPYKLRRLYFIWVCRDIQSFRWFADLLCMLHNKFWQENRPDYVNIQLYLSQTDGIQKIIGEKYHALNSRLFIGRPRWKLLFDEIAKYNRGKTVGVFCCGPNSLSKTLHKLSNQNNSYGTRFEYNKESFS

As to `CC(C)(C)N1CC=CC23O[C@@H]4C=CCOC(=O)[C@@H]4[C@H]2C(=O)N(CCCCCCO)[C@@H]3C1=O` (stereo not given in full), the composite z-score is -0.373 in [1]; -0.772 in [6]; -0.209 in experiment [7]; -0.191 in the experiment with Torsin-1A (Homo sapiens) [8]; 0.769 with Torsin-1A (Homo sapiens) [9]; -1.13 in experiment [10]. Further, the composite z-score in experiment [12] is -0.108. For the same compound, the z-score in experiment [2] was 0.0926 (inactive); in experiment [3] it was 2.06 (inactive); in [4], 0.475 (inactive); in [5] it was 0.437 (inactive); in experiment [11], -0.348 (inactive); in experiment [13], 1.69 (inactive). For the same compound, the z-score is 0.127 (inactive) in [14]; 0.935 (inactive) in experiment [15]; 0.381 (inactive) in experiment [16]; -0.613 in experiment [17]; 0.959 (inactive) in experiment [18]; -0.503 (inactive) in experiment [19]. In experiment [20], the z-score amounted to 1.47.
Turning to `CCOC(=O)C[C@H]1[C@H](OC(=O)Cc2ccc3c(c2)OCO3)[C@@H](NC(=O)Cc2ccc(OC)cc2)c2cc(OCCCO)ccc2N1C(=O)c1ccc2ccccc2n1`, the composite z-score was -0.223 in experiment [1]; 0.0739 in [6]; -0.0547 in experiment [7]; 0.183 in the experiment with Torsin-1A (Homo sapiens) [8]; 0.714 with Torsin-1A (Homo sapiens) [9]; 0.492 in experiment [10]. This compound also returned a composite z-score in [12] of 0.0889. Besides, the z-score in experiment [2] was -0.823 (inactive); in experiment [3] it was -0.687 (inactive); in experiment [4], 10.1 (active); in experiment [5], -1.24 (inactive); in [11], 2.96 (inactive); in experiment [13], 3.63 (inactive). The z-score in [14] is -0.486 (inactive); in [15], -1.03 (inactive); in experiment [16], -1.01 (inactive); in experiment [17] it was 1.29; in experiment [18], -1.03 (inactive); in [19], 1.04 (inactive). The compound also gave a z-score in [20] of 1.05.
`O[C@@H](Cc1ccccc1)[C@@H](/C=C/C1CC1)N(CC#Cc1ccccc1)Cc1cccc(Cl)c1`: the composite z-score in [1] was -0.501; in experiment [6] it was -0.679; in [7], -0.302; in the experiment with Torsin-1A (Homo sapiens) [8], -0.662; in the experiment with Torsin-1A (Homo sapiens) [9], -0.976; in [10], -1.03. The compound further came in with a composite z-score in experiment [12] of 0.161. The z-score in experiment [2] was -1.09 (inactive); in experiment [3], -0.94 (inactive); in experiment [4], 2.04 (inactive); in experiment [5], -0.295 (inactive); in experiment [11], 1.96 (inactive); in experiment [13], 1.49 (inactive). The z-score was 0.761 (inactive) in experiment [14]; 0.124 (inactive) in [15]; 0.23 (inactive) in [16]; 0.715 in [17]; 0.166 (inactive) in experiment [18]; 0.727 (inactive) in experiment [19]. Besides, the z-score in experiment [20] is -0.406.
Consider `CC(C)C(CO)N1C(=O)[C@@H]2C3C(=O)OCCC/C=C\[C@H]3OC23C=CCN(C(C)(C)C)C(=O)[C@@H]13` (stereo not given in full), for which the composite z-score was -0.0407 in experiment [1]; -0.542 in [6]; -0.231 in experiment [7]; 0.16 with Torsin-1A (Homo sapiens) [8]; 0.3 with Torsin-1A (Homo sapiens) [9]; 0.5 in [10]. Further, the composite z-score in experiment [12] was -0.142. The z-score in experiment [2] is -0.162 (inactive); in [3], 1.19 (inactive); in [4], -0.0778 (inactive); in experiment [5] it was -0.205 (inactive); in experiment [11], -0.69 (inactive); in experiment [13] it was 0.502 (inactive). For the same compound, the z-score in experiment [14] is 0.488 (inactive); in experiment [15], 0.441 (inactive); in [16], 0.478 (inactive); in experiment [17], -0.668; in experiment [18], 1.57 (inactive); in experiment [19], 0.339 (inactive). In experiment [20], this compound displayed a z-score of 2.34.
